# Measurements taken from PubChem BioAssay AID894 (National Center for Advancing Translational Sciences (NCATS), 2007).
# Out of some 150,000 compounds screened, about 6,500 (4.3%) were called active. Not shown: some 12% with an inconclusive outcome. Calls come from the whole dose curve; as a rule, active = well fitted inhibition curve with a large enough effect (not every such curve was filed as active); inconclusive = small, poorly fitted or top-dose-only effect, or another doubt; inactive = no such curve, though single readings can be large or run the other way. For the sample, actives were picked, then their nearest neighbours and some compounds at random.
# Molecular target: 15-hydroxyprostaglandin dehydrogenase [NAD(+)] (Homo sapiens) (UniProt P15428)
# Sequence (P15428 whole entry, looked up): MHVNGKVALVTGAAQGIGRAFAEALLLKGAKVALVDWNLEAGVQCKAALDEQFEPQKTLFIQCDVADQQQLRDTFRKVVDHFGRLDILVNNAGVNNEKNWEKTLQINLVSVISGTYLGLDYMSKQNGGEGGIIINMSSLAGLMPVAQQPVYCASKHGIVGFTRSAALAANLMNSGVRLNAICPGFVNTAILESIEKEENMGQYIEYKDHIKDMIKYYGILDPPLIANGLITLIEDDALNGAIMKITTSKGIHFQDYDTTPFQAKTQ
# Test: qHTS Assay for Inhibitors of HPGD (15-Hydroxyprostaglandin Dehydrogenase)
# Conditions: purified HPGD, NADH fluorescence kinetic, PGE2 substrate; activity change, negative = inhibition: hits give low values
# In short: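 NADH formation kinetics: reaction with 30 uM PGE2 and 1 mM NAD+ (final), 20 nM enzyme, Tris-HCl pH 8 with Tween 20, after 15 min compound preincubation at room temperature. Fluorescence change, last versus first of five reads.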
# % is set by controls: 0 for no effect and ±100 for the full control effect; potency is the fitted concentration of half-maximal effect.
SMILES,Potency,"activity change, negative = inhibition"
O=C(Cc1ccc2c(c1)CCCC2)Nc1ccccc1Cl,3.16 µM (active),–
Cc1ccc(S(=O)(=O)c2ccc(Cl)cc2)cc1S(=O)(=O)NC(C(=O)O)C(C)C (stereo not drawn),–,-5.59% (inactive)
O=C(c1cc(-c2cccs2)on1)N1CCCCC1,1.78 µM (active),–
O=C(NC1CCCCC1)c1cc([N+](=O)[O-])ccc1N1CCOCC1,–,-0.536% (inactive)
N#C/C(=C\c1ccccc1)c1n[nH]c(Cn2cncn2)n1,28.2 µM (active),–
CCOc1ccc(C(=O)Nc2nccs2)cc1[N+](=O)[O-],–,-16.3% (inactive)
COc1ccc(-c2nc3c(c4c2C[C@H](c2ccccc2)OC4)CN(C(=O)C2CC2)CC3)c(C)c1,–,-7.07% (inactive)
O=C(CN1CCN(c2ccc(O)cc2)CC1)Nc1cc(S(=O)(=O)N2CCOCC2)ccc1Cl,–,-5.21% (inactive)
Cc1cc(C)nc(NC(=O)c2cccc([N+](=O)[O-])c2)c1,–,-3.35% (inactive)
COc1ccccc1CNC(=O)c1ccc(SC)cc1OC,22.4 µM (active),–
Cc1nnc(SCC(=O)N2CCc3ccccc3C2)s1,–,-6.45% (inactive)
COc1ccc(/C=C(\C#N)C(=O)NCCCn2ccnc2)cc1,–,-18.4% (inactive)
COc1ccc(S(=O)(=O)N2CCCCC2)cc1Br,–,-1.54% (inactive)
CN(C)S(=O)(=O)c1ccc(N2CCCC2=O)c([N+](=O)[O-])c1,–,-7.1% (inactive)
CCC(C)(C(=O)NC1CCCCC1)N(C)C(=O)c1ccc2c(c1)OCO2 (stereo not drawn),–,-0.912% (inactive)
C[C@H]1Cc2c(COc3ccccc3)nc3c(c2CO1)CN(C(=O)Nc1cccc(C#N)c1)CC3,–,0.277% (inactive)
Cc1cc(F)ccc1S(=O)(=O)Nc1ncnc2scc(-c3ccc(F)cc3)c12,–,-6.93% (inactive)
COc1ccc(NC(=S)NC2CCS(=O)(=O)C2)cc1 (stereo not drawn),–,-7.38% (inactive)
CNC(=O)n1ccc(C(=O)N2CCCCC2)n1,–,-21.9% (inactive)
COc1ccc2c(c1)CCc1c(C(=O)N3CCc4ccccc4C3)noc1-2,17.8 µM (active),–

SMILES,Potency,"activity change, negative = inhibition"
Cc1ccc(N(Cc2cc3ccccc3[nH]c2=O)C(=O)c2cccs2)cc1,–,-11% (inactive)
CC(C)(C)C1CCC(=NNC(=O)c2cc(-c3ccccc3)n[nH]2)CC1 (stereo not drawn),–,-7.88% (inactive)
O=C(NCCCO)/C(=C\C=C\c1ccccc1)NC(=O)c1ccccc1Cl,–,-15.4% (inactive)
CC(C)CNC(=O)c1cc(-c2ccc(Br)cc2)on1,–,-23.1% (inactive)
CC(=O)Nc1ccc(S(=O)(=O)Nc2nc3n(n2)C(c2ccccc2)CC(=O)N3)cc1 (stereo not drawn),–,-6.58% (inactive)
COc1ccc(N2CCN(c3ccc([N+](=O)[O-])cc3Cl)CC2)cc1,–,-1.48% (inactive)
CCOC(=O)CN(Cc1ccc(OC)c(OC)c1)S(=O)(=O)c1ccc(OC)cc1,–,1.91% (inactive)
C/C(=N\NS(=O)(=O)c1ccc(Cl)cc1)c1ccc(NC(=O)c2ccco2)cc1,–,-18.3% (inactive)
O=C(c1cccnc1)N(c1cc2sc(=O)oc2c2ccccc12)S(=O)(=O)c1ccccc1,17.8 µM (active),–
Cn1c(CO)cnc1SCc1ccccc1,–,1.72% (inactive)
Cc1scc(C(=O)NNC(=S)NCc2ccccc2)c1C,–,-7.44% (inactive)
Cc1nn(C)c(Oc2ccccc2)c1[N+](=O)[O-],–,-7.95% (inactive)
Cc1ccc(NN=C2C(=O)OC(C)(C)OC2=O)c(C)c1,–,-9.59% (inactive)
CCCc1nnc(NC(=O)c2cccs2)s1,–,-3.96% (inactive)
O=C(Nc1ccn(Cc2ccccc2)n1)c1n[nH]c([N+](=O)[O-])c1Cl,28.2 µM (active),–
COc1cc(OC)c(-n2c(C)cc(C=O)c2C)cc1Cl,3.55 µM (active),–
Cc1onc(-c2ccccc2)c1C(=O)N1CCOCC1,–,0.967% (inactive)
CCCOc1ccc(NC(=O)CC2C(=O)N(C)C(=S)N2Cc2ccc3c(c2)OCO3)cc1 (stereo not drawn),–,-0.216% (inactive)
CC/C=C\C/C=C\C/C=C\C/C=C\C/C=C\C/C=C\CCC(=O)NCCc1ccc(O)c(O)c1,–,-14.7% (inactive)
COc1ccc(Br)cc1CN(C)CC(=O)Nc1cc(Cl)cc(Cl)c1,–,-12.1% (inactive)

SMILES,Potency,"activity change, negative = inhibition"
N#CC1=C(SCc2ccc(C#N)cc2)N=C(N)C(c2nc(-c3ccccc3)cs2)C12CCCCC2 (stereo not drawn),–,-15.3% (inactive)
Cc1ccc(-n2c(N)c(C(=O)N3CCOCC3)sc2=S)c(C)c1,7.94 µM (active),–
CN(C)C(CNC(=O)CCCOc1ccccc1)c1ccco1 (stereo not drawn),–,-16.9% (inactive)
Cc1ccccc1N/C(SCc1ccc(Cl)cc1)=C(/C#N)C(N)=O,–,-18.2% (inactive)
S=C(Nc1cccc(Cl)c1)Nc1ccc2cn[nH]c2c1,–,-14.3% (inactive)
CCC1=C/C(=C\c2ccc3c(c2)OCO3)C(=O)S1,28.2 µM (active),–
CCn1nc(C)c(/C=N/NC(=O)Cc2ccc(Cl)cc2)c1C,–,-9.17% (inactive)
O=C(C/C(=N\NC(=O)c1ccccc1Br)C(F)(F)F)c1cccs1,–,-18.1% (inactive)
O=C(OC1CCOC1=O)c1cccc(S(=O)(=O)Nc2ccc(F)cc2)c1 (stereo not drawn),–,-0.633% (inactive)
O=C(Cc1cccs1)N/N=C/c1ccc(OCc2ccccc2)cc1,–,-20.3% (inactive)
O=C(C(=O)N1CCc2ccccc2C1)N1CCc2ccccc2C1,–,-4.51% (inactive)
CCn1ncc(CNC(=O)C2(C)CC2(Br)Br)c1C (stereo not drawn),14.1 µM (active),–
CCOC(=O)c1c(C)[nH]c(=S)c(C#N)c1-c1ccccc1,–,-27.3% (inactive)
CCCCN1C(=O)CCC(C(=O)O)C1c1ccc(OC)cc1 (stereo not drawn),–,-3.29% (inactive)
Cc1cnc(NC(=O)CSc2c(Cl)cccc2Cl)s1,–,-12.6% (inactive)
C/C(=N\NC(=O)Cc1ccc(F)cc1)c1ccc(F)cc1,–,-3.27% (inactive)
O=C(CCN1C(=O)c2ccccc2C1=O)NNC(=O)c1ccc(Cl)cc1Cl,–,-7.71% (inactive)
CCOC(=O)c1sc(NC(=O)CSc2nnc(-c3ccco3)o2)c(C(=O)OCC)c1C,–,-18.6% (inactive)
